About 7,900 targets were measured; listed, in parts, are those with a hit and a random draw of the rest. About 0.6% of all pairs of compound and target were hits. Unmarked numbers belong to inactive results.
How the values were obtained:
Test in all cases: log2 fold change, soluble protein after heating vs DMSO (PISA); higher = thermal stabilisation; K562 cells, 10 uM, 30 min; active = over 0.2 and 3.5 SD of the protein, either way, in both replicates (recomputed)
erlotinib = compound: C#Cc1cccc(Nc2ncnc3cc(OCCOC)c(OCCOC)cc23)c1 [erlotinib]
How it was run: (§1)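 K562 cells at 2×10^6 cells/mL were given 10 μM compound for 30 min. Aliquots then went through 3 min of heating across 48°C-58°C, were pooled, and were extracted in PBS with 0.5% NP-40 at 4°C, and the supernatant after 21,000xg for 90 min was quantified by TMTpro 16plex LC-MS/MS with channel sums equalised. Thermal stability relative to control samples, from duplicates, is given as log2 fold change.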

[1] = compound: C/C(=N\NC(=O)C1=CC(=CC=C1)S(=O)(=O)N2CCOCC2)/C3=C(C=CC(=C3)Cl)O
How it was run: as §1

[2] = compound: C1=CC(=C(C=C1Cl)C2=NC3=NC=CN=C3C(=N2)NC4=CC=NC=C4)F
How it was run: as §1

[3] = compound: C1=CC(=CC=C1C2=NC3=C(N2)C=C(C=C3)C(=O)N)OC4=CC=C(C=C4)Cl
How it was run: as §1

[4] = compound: C1=CC2=C(C=CC(=C2)/C=C\3/C(=O)NC(=NCC4=CC=CS4)S3)N=C1
How it was run: as §1

[5] = compound: C1=CC2=NC=CN=C2C=C1/C=C/3\C(=O)NC(=O)S3
How it was run: as §1

[6] = compound: C1=CC=C(C=C1)C2=NC(=C(N2)C3=CC=NC=C3)C4=CC(=C(C=C4)Cl)O
How it was run: as §1

[7] = compound: C1=CC=C2C(=C1)C3=NNC4=CC=CC(=C43)C2=O
How it was run: as §1

[8] = compound: C1CCN(C1)C(=O)NC2=CC=CC(=C2)NC3=NC=C(C(=N3)NCCC4=CN=CN4)Br
How it was run: as §1

[9] = compound: C1CN(CCC1(CC2=CC=C(C=C2)Cl)N)C3=NC=NC4=C3C=CN4
How it was run: as §1

Chain of UniProt Q9NR12 (Q9NR12 whole entry, looked up): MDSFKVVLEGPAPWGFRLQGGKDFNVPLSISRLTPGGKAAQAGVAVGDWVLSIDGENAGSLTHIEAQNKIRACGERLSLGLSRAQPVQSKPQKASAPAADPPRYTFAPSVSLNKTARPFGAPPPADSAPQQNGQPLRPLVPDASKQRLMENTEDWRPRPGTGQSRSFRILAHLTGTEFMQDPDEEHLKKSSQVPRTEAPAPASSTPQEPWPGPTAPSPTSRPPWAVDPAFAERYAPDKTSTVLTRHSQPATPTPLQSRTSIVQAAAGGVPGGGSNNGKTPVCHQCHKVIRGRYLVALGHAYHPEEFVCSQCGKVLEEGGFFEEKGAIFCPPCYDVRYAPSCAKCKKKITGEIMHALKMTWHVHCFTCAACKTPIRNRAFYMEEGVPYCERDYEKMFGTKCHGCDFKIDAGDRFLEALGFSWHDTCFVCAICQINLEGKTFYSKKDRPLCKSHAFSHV
Chain of UniProt Q9Y5Y5 (Q9Y5Y5 whole entry, looked up): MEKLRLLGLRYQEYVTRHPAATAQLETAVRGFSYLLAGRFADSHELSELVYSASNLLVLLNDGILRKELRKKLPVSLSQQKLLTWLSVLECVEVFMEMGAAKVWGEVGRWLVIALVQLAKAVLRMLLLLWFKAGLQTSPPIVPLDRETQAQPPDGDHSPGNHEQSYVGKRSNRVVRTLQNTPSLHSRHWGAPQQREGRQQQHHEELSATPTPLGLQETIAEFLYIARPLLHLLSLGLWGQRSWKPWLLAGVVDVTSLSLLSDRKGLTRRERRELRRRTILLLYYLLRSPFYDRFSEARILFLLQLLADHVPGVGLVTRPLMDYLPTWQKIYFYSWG
Chain of UniProt Q86YH6 (Q86YH6 whole entry, looked up): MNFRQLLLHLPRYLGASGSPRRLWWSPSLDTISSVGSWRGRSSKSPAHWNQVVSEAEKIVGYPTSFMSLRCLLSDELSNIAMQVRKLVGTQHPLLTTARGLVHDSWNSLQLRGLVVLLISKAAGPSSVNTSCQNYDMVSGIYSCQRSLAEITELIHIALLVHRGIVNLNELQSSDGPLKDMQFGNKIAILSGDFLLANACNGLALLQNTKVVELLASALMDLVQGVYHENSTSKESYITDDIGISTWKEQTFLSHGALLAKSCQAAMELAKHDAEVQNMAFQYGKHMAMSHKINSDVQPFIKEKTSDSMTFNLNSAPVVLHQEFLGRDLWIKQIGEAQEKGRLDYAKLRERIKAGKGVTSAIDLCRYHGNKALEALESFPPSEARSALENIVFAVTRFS
Chain of UniProt Q9H300 (Q9H300 whole entry, looked up): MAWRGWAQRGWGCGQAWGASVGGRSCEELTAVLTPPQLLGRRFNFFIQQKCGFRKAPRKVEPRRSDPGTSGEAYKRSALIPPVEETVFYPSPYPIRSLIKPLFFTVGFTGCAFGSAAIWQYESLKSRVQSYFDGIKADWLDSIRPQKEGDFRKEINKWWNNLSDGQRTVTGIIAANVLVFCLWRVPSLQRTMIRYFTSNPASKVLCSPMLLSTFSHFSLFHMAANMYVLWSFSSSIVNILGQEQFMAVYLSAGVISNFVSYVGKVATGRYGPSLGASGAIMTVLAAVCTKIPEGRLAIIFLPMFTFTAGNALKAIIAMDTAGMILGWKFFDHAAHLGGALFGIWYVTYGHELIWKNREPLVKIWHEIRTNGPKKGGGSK
Chain of UniProt Q2TAL8 (Q2TAL8 whole entry, looked up): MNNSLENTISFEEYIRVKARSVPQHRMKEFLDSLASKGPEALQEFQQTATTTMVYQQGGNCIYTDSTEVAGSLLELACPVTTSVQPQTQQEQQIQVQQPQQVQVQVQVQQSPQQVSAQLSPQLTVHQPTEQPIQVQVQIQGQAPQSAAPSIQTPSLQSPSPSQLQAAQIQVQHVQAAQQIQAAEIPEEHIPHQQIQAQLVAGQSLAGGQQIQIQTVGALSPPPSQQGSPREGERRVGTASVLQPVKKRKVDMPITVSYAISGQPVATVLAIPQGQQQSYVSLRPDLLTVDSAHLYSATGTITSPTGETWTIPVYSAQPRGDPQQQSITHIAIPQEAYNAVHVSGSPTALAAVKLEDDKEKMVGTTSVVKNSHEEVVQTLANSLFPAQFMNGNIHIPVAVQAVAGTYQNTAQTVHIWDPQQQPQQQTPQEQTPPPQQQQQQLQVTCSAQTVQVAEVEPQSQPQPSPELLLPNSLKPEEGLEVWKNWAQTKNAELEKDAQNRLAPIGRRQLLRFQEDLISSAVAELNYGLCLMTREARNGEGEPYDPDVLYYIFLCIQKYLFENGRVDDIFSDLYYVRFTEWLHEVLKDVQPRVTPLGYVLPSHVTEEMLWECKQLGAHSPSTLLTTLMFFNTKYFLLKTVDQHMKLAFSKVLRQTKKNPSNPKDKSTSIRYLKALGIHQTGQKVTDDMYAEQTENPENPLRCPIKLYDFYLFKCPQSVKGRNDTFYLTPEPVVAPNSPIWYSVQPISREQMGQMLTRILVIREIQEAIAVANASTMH
Chain of UniProt Q5VU43 (Q5VU43 whole entry, looked up): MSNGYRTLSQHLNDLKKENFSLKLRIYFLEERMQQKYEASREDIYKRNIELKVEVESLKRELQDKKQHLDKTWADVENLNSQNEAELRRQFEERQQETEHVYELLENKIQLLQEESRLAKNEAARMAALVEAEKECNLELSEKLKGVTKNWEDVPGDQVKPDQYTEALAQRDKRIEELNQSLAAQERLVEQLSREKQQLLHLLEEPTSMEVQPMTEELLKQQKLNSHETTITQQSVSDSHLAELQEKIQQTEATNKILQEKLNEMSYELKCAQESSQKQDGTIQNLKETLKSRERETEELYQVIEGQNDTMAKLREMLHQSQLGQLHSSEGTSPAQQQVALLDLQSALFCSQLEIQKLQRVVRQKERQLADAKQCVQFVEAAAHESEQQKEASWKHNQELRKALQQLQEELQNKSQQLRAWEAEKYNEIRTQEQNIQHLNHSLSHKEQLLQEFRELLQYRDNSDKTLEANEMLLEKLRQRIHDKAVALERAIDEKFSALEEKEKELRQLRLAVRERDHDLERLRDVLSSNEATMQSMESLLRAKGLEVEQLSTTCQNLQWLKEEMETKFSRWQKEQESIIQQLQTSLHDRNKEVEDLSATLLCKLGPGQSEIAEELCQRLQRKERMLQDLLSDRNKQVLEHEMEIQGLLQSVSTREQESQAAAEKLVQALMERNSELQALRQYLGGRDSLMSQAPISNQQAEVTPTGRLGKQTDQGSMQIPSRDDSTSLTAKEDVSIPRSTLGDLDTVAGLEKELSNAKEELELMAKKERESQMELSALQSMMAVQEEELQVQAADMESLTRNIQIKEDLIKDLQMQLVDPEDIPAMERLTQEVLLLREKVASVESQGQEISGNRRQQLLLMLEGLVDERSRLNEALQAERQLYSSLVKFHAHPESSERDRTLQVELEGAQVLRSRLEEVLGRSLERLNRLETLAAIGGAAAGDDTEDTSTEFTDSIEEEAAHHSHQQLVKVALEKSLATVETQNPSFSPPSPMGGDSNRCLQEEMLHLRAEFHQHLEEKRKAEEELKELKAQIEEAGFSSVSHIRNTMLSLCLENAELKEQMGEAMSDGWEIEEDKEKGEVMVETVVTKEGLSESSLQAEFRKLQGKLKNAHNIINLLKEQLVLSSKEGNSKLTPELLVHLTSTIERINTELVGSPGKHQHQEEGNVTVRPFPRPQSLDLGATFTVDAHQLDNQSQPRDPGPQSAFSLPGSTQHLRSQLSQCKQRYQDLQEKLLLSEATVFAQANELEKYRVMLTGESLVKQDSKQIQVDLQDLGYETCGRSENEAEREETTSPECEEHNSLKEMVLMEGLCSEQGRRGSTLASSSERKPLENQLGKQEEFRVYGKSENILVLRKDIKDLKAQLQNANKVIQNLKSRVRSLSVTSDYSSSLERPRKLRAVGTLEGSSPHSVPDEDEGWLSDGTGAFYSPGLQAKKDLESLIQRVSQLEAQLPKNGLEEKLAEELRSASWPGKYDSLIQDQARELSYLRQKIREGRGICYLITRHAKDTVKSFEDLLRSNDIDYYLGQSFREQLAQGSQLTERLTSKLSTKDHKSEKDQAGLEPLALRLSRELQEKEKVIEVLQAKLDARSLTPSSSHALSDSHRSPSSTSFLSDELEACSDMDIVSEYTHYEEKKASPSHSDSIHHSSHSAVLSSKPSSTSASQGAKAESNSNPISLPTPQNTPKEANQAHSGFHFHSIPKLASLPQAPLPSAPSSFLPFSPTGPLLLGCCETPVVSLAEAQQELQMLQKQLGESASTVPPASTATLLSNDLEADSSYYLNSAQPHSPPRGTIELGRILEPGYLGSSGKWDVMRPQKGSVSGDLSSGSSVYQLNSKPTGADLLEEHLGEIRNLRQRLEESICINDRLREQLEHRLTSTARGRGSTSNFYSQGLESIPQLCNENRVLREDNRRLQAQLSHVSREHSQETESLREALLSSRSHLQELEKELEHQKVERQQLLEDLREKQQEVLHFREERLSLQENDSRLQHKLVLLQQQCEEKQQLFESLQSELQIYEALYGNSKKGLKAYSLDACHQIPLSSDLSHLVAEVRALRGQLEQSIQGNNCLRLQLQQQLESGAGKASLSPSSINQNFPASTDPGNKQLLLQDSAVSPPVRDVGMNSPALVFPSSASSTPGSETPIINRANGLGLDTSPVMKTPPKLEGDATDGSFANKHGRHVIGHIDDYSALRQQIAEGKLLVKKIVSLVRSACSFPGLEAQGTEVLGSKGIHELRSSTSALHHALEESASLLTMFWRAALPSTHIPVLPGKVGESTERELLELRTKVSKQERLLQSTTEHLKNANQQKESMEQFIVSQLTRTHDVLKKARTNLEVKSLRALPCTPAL
Chain of UniProt P54619 (P54619 whole entry, looked up): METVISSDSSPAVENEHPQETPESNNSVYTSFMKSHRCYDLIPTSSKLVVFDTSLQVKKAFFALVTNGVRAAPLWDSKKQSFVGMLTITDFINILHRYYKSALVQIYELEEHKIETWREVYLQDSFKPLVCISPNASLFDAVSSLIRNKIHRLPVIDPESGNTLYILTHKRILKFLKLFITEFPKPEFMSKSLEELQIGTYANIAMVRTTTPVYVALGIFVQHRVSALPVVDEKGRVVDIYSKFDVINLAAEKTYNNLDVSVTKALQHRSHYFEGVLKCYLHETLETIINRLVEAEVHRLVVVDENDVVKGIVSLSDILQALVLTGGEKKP

Target | log2 fold change (erlotinib) | log2 fold change [1] | log2 fold change [2] | log2 fold change [3] | log2 fold change [4] | log2 fold change [5] | log2 fold change [6] | log2 fold change [7] | log2 fold change [8] | log2 fold change [9]
PARL (UniProt Q9H300) | -0.019 | 0.015 | 0.011 | -0.011 | 0.016 | 0.044 | 0.026 | -0.012 | 0.015 | 0.017
PDE4DIP isoform 4 (UniProt Q5VU43) | 0.027 | -0.002 | 0.186 | 0.01 | 0.089 | -0.043 | -0.059 | -0.02 | -0.037 | -0.061
PPP4R3B (UniProt Q5MIZ7) | 0.022 | 0.023 | 0.013 | -0.023 | 0.083 | 0.028 | -0.023 | -0.019 | -0.003 | -0.027
PARP1 (UniProt P09874) | 0.076 | 0.135 | 0.042 | -0.005 | 0.098 | -0.042 | 0.137 | 0.35 | -0.078 | -0.042
PEX16 isoform 2 (UniProt Q9Y5Y5) | 0.081 | -0.044 | 0.147 | 0.013 | 0.085 | 0.06 | 0.008 | -0.004 | -0.031 | 0.051
QRICH1 (UniProt Q2TAL8) | 0.066 | 0.361 | -0.023 | 0 | 0.282 | 0.059 | -0.053 | -0.007 | 0.014 | -0.076
PDLIM7 (UniProt Q9NR12) | 0.013 | 0.039 | 0.1 | -0.037 | -0.01 | 0.002 | 0.073 | 0.016 | -0.01 | 0.133
PTPN23 (UniProt Q9H3S7) | 0.092 | 0.158 | -0.007 | -0.048 | 0.041 | 0.018 | 0 | 0.006 | -0.048 | -0.029
PSMC2 (UniProt P35998) | -0.05 | -0.054 | -0.057 | 0.008 | -0.001 | -0.03 | 0.019 | 0.02 | -0.007 | -0.031
PCYT1B (UniProt Q9Y5K3) | 0.05 | 0.068 | -0.043 | 0.023 | 0.078 | 0.079 | -0.066 | 0.004 | 0.01 | -0.003
PRKCD (UniProt Q05655) | -0.01 | 0.004 | 0.028 | 0.065 | 0.016 | 0.044 | -0.006 | -0.008 | 0.009 | -0.001
PIK3CB (UniProt P42338) | 0.07 | 0.018 | 0.002 | -0.022 | 0.081 | 0.09 | 0.032 | 0.014 | -0.016 | 0.004
PPID (UniProt Q08752) | 0.114 | 0.111 | -0.01 | -0.021 | 0.075 | 0.007 | 0.095 | 0.021 | -0.076 | -0.118
PSMD11 (UniProt O00231) | -0.097 | -0.023 | -0.039 | 0.007 | -0.035 | -0.035 | 0.058 | 0.047 | -0.033 | -0.026
POLR2I (UniProt P36954) | -0.058 | -0.107 | 0.108 | 0.068 | -0.073 | -0.117 | 0.079 | -0.043 | -0.092 | 0
PKM (UniProt P14618) | 0.008 | -0.005 | 0.052 | 0.003 | 0.002 | -0.003 | -0.016 | -0.011 | -0.006 | 0.029
QKI (UniProt Q96PU8) | -0.011 | 0.051 | -0.008 | 0.003 | 0.028 | 0.007 | -0.002 | -0.032 | -0.025 | -0.007

Target | log2 fold change (erlotinib) | log2 fold change [1] | log2 fold change [2] | log2 fold change [3] | log2 fold change [4] | log2 fold change [5] | log2 fold change [6] | log2 fold change [7] | log2 fold change [8] | log2 fold change [9]
PPM1G (UniProt O15355) | 0.117 | 0.118 | 0.009 | -0.017 | 0.024 | 0.035 | -0.052 | -0.022 | -0.011 | -0.065
PIP4K2C (UniProt Q8TBX8) | 0.482 | -0.063 | 0.023 | -0.129 | 0.059 | 0.575 | 0.139 | 0.21 | 0.493 | -0.025
PML (UniProt P29590) | 0.045 | -0.073 | 0.015 | -0.022 | -0.043 | 0.071 | 0.033 | 0.007 | 0.002 | -0.005
PDSS2 (UniProt Q86YH6) | 0.029 | -0.011 | -0.04 | 0.012 | 0.053 | -0.025 | 0.026 | -0.006 | 0.061 | 0.073
PRKAG1 isoform 3 (UniProt P54619) | 0.025 | 0.038 | -0.016 | -0.012 | 0.083 | 0.032 | 0.037 | -0.015 | -0.007 | 0.045
PHLDB1 isoform 2 (UniProt Q86UU1) | -0.02 | 0.03 | 0.099 | 0.027 | 0.165 | -0.093 | 0.008 | -0.125 | -0.048 | 0.025
POLR3B (UniProt Q9NW08) | -0.022 | -0.027 | -0.003 | -0.09 | 0.004 | 0.022 | 0.025 | -0.018 | 0.194 | -0.088
PPIL2 (UniProt Q13356) | 0.061 | 0.072 | 0.064 | -0.033 | 0.047 | 0.004 | 0.026 | 0.067 | -0.052 | -0.079
PLEKHM2 (UniProt Q8IWE5) | 0.228 | 0.07 | 0.034 | -0.03 | 0.075 | 0.069 | 0.082 | -0.065 | -0.005 | -0.066
PTPMT1 (UniProt Q8WUK0) | -0.009 | -0.017 | 0.202 | 0.053 | 0.009 | 0.015 | 0.03 | 0.013 | -0.001 | -0.045
PTPA (UniProt A6PVN8) | -0.061 | 0.21 | -0.107 | 0.367 | 0.088 | 0.031 | 0.063 | 0.065 | 0.01 | 0.031
PHAX (UniProt Q9H814) | -0.004 | 0.042 | 0.045 | 0.009 | 0.023 | 0.054 | -0.047 | -0.101 | -0.013 | 0.059
PRKAR2B (UniProt P31323) | -0.017 | 0.066 | -0.082 | 0.16 | -0.004 | 0.012 | -0.058 | -0.083 | -0.449 (active) | -0.636 (active)
PRMT8 (UniProt Q9NR22) | -0.008 | 0.03 | 0.159 | -0.067 | 0.099 | -0.005 | 0.122 | 0.042 | 0.012 | 0.028
POLR2M (UniProt P0CAP2) | -0.042 | -0.033 | -0.054 | 0.004 | 0.05 | 0.055 | 0.041 | -0.009 | 0.017 | -0.024
PPP1R35 (UniProt Q8TAP8) | 0.137 | -0.064 | -0.038 | 0.029 | 0.01 | 0.034 | 0.021 | -0.031 | 0.009 | 0.001

Source: the supplement of paper PMC10849652
